The supplement of paper PMC6555819

Experiments:
Test in all cases: PBM binding z-score (relative to random genomic background probes); higher = stronger binding; sequences stand for … in GC…GCGATTGACAGCGTAGAATGAAGG
[1] = test system: PPARg:RXRa DBDmut IVT, anti-RXR (DBD mutation: RXRa K156A/R161A, NR concentration 270 nM, RXRa partner concentration 90 nM)
How it was run: (§1)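 Binding z-scores were set against random background probes. The data came from custom Agilent 4×180K protein-binding microarrays carrying double-stranded probes with 34-nt variable regions, incubated 1 h with ligand-free nuclear receptor dimers. Partner-specific antibodies detected binding, and scanned fluorescence was regression-normalized.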

[2] = test system: PPARg:RXRa IVT, anti-PPARg (NR concentration 270 nM, RXRa partner concentration 90 nM)
How it was run: as §1

[3] = test system: PPARg DBDmut:RXRa IVT, anti-PPARg (DBD mutation: PPARg1 K132A/R137A, NR concentration 270 nM, RXRa partner concentration 90 nM)
How it was run: as §1

[4] = test system: PPARg DBDmut IVT, anti-PPARg (DBD mutation: PPARg1 K132A/R137A, NR concentration 270 nM)
How it was run: as §1

[5] = test system: PPARg homodimer (NR concentration 180 nM)
How it was run: as §1

[6] = test system: PXR:RXRa (NR concentration 270 nM, RXRa partner concentration 90 nM)
How it was run: as §1

[7] = test system: PXR homodimer (NR concentration 270 nM)
How it was run: as §1

[8] = test system: RARa:RXR (NR concentration 270 nM, RXRa partner concentration 90 nM)
How it was run: as §1

[9] = test system: RARa homodimer (NR concentration 270 nM)
How it was run: as §1

[10] = test system: RARb:RXRa (NR concentration 270 nM, RXRa partner concentration 90 nM)
How it was run: as §1

Sequence: CCTCGGAGGACAACAGGAGGTCAGATCTGCCAGA
- PBM binding z-score [1]: 0.382
- PBM binding z-score [2]: 0.149
- PBM binding z-score [3]: -0.732
- PBM binding z-score [4]: -1.41
- PBM binding z-score [5]: 1.21
- PBM binding z-score [6]: 2.05
- PBM binding z-score [7]: 0.364
- PBM binding z-score [8]: 2.18
- PBM binding z-score [9]: 0.26
- PBM binding z-score [10]: 2.81

Sequence: CCTACTGGGCCAAAGGTCAATGATTCCAATGCTC
- PBM binding z-score [1]: 5.3
- PBM binding z-score [2]: 6.73
- PBM binding z-score [3]: 1.6
- PBM binding z-score [4]: 1.78
- PBM binding z-score [5]: 4.39
- PBM binding z-score [6]: 4.46
- PBM binding z-score [7]: 0.657
- PBM binding z-score [8]: 5.75
- PBM binding z-score [9]: 1.53
- PBM binding z-score [10]: 4.5

Sequence: CAAACTAGGTCTAGAGGTCAAAGTCCGCTTCCCG
- PBM binding z-score [1]: 3.11
- PBM binding z-score [2]: 4.41
- PBM binding z-score [3]: 0.248
- PBM binding z-score [4]: 0.06
- PBM binding z-score [5]: 3.03
- PBM binding z-score [6]: 5.4
- PBM binding z-score [7]: 2.48
- PBM binding z-score [8]: 5.69
- PBM binding z-score [9]: 0.52
- PBM binding z-score [10]: 3.96

Sequence: CGAACTAGGTCATTGACAGAACAGTGAATAGTAA
- PBM binding z-score [1]: 7.82
- PBM binding z-score [2]: 8.32
- PBM binding z-score [3]: 1.7
- PBM binding z-score [4]: 2.64
- PBM binding z-score [5]: 1.37
- PBM binding z-score [6]: 1.39
- PBM binding z-score [7]: -0.216
- PBM binding z-score [8]: 1.99
- PBM binding z-score [9]: 0.356
- PBM binding z-score [10]: 3.56

Sequence: ACATGTAGGTTACATCCGGGTCATTCAGGCTATG
- PBM binding z-score [1]: 6.27
- PBM binding z-score [2]: 6.09
- PBM binding z-score [3]: 4.52
- PBM binding z-score [4]: 4.01
- PBM binding z-score [5]: 3.27
- PBM binding z-score [6]: 3.95
- PBM binding z-score [7]: 2.86
- PBM binding z-score [8]: 3.98
- PBM binding z-score [9]: 0.622
- PBM binding z-score [10]: 2.43

Sequence: ACCGAAAGGTCGTGAGGTGAGTATACAGAAAGGC
- PBM binding z-score [1]: 0.638
- PBM binding z-score [2]: 2.23
- PBM binding z-score [3]: 0.794
- PBM binding z-score [4]: 0.846
- PBM binding z-score [5]: 1.51
- PBM binding z-score [6]: 3.29
- PBM binding z-score [7]: -0.242
- PBM binding z-score [8]: 4.22
- PBM binding z-score [9]: 0.0801
- PBM binding z-score [10]: 4

Sequence: TGTCAAAGTTCAAAGGTAACGTTAGTATCCACAC
- PBM binding z-score [1]: 0.507
- PBM binding z-score [2]: 4.64
- PBM binding z-score [3]: 0.572
- PBM binding z-score [4]: 1.49
- PBM binding z-score [5]: 2.93
- PBM binding z-score [6]: 5.67
- PBM binding z-score [7]: 4.38
- PBM binding z-score [8]: 6.71
- PBM binding z-score [9]: 1.65
- PBM binding z-score [10]: 5.29

Sequence: CCTATTAGTTGACCATAAGGACAACCGAAGCTCG
- PBM binding z-score [1]: 0.245
- PBM binding z-score [2]: 0.48
- PBM binding z-score [3]: 1.08
- PBM binding z-score [4]: 1.03
- PBM binding z-score [5]: 2.6
- PBM binding z-score [6]: 0.623
- PBM binding z-score [7]: 1.23
- PBM binding z-score [8]: 1.27
- PBM binding z-score [9]: 2.5
- PBM binding z-score [10]: 1.22

Sequence: ATCTCTAGGTAAAGATGGTTCAGTGAATGCAAAT
- PBM binding z-score [1]: 1.87
- PBM binding z-score [2]: 1.65
- PBM binding z-score [3]: 0.333
- PBM binding z-score [4]: 0.863
- PBM binding z-score [5]: 0.000234
- PBM binding z-score [6]: 0.269
- PBM binding z-score [7]: 0.428
- PBM binding z-score [8]: 0.492
- PBM binding z-score [9]: 0.88
- PBM binding z-score [10]: -0.00416

Sequence: TCAGACAGGTGAAGATAACTCAGGTACGCAGTCG
- PBM binding z-score [1]: 2.79
- PBM binding z-score [2]: 0.984
- PBM binding z-score [3]: 0.555
- PBM binding z-score [4]: 0.567
- PBM binding z-score [5]: 0.861
- PBM binding z-score [6]: 0.46
- PBM binding z-score [7]: 0.241
- PBM binding z-score [8]: 0.891
- PBM binding z-score [9]: 0.4
- PBM binding z-score [10]: 1.1

Sequence: GATACAGGGTCAGCTAGAGGCCAGCGTATGGAAA
- PBM binding z-score [1]: 1.62
- PBM binding z-score [2]: 2.35
- PBM binding z-score [3]: -0.653
- PBM binding z-score [4]: -0.347
- PBM binding z-score [5]: 2.22
- PBM binding z-score [6]: 2.97
- PBM binding z-score [7]: -0.477
- PBM binding z-score [8]: 4.55
- PBM binding z-score [9]: -0.0319
- PBM binding z-score [10]: 4.21

Sequence: CCTTACGGGTCACTGACACGTTATAGCATTTGGA
- PBM binding z-score [1]: 3.57
- PBM binding z-score [2]: 3.64
- PBM binding z-score [3]: 1.42
- PBM binding z-score [4]: 0.499
- PBM binding z-score [5]: 1.94
- PBM binding z-score [6]: 3.1
- PBM binding z-score [7]: 0.171
- PBM binding z-score [8]: 3.98
- PBM binding z-score [9]: 0.948
- PBM binding z-score [10]: 3.99

Sequence: ATCTCTAGGTAAAGATAGTTCAGTGGATGCAAAT
- PBM binding z-score [1]: 1.85
- PBM binding z-score [2]: 1.54
- PBM binding z-score [3]: 0.905
- PBM binding z-score [4]: 0.158
- PBM binding z-score [5]: 0.189
- PBM binding z-score [6]: 0.971
- PBM binding z-score [7]: 0.373
- PBM binding z-score [8]: 0.0212
- PBM binding z-score [9]: 1.18
- PBM binding z-score [10]: 0.718

Sequence: CCGACTGGGGAAGAAAGGTTACCATACCATCCGG
- PBM binding z-score [1]: -0.325
- PBM binding z-score [2]: 0.33
- PBM binding z-score [3]: -0.996
- PBM binding z-score [4]: -0.95
- PBM binding z-score [5]: 0.579
- PBM binding z-score [6]: 0.747
- PBM binding z-score [7]: -0.0818
- PBM binding z-score [8]: 1.3
- PBM binding z-score [9]: 0.0486
- PBM binding z-score [10]: 1.23

Sequence: TCATATAGGTAATACAGGTGAGAGTCGGCATCTA
- PBM binding z-score [1]: 3.93
- PBM binding z-score [2]: 3.29
- PBM binding z-score [3]: 1.38
- PBM binding z-score [4]: 1.56
- PBM binding z-score [5]: 0.749
- PBM binding z-score [6]: 0.46
- PBM binding z-score [7]: 0.623
- PBM binding z-score [8]: 0.533
- PBM binding z-score [9]: 1.42
- PBM binding z-score [10]: 0.457

Sequence: ACTAGCAGGCAAAGTTTGGGTCACTCAAACAAAG
- PBM binding z-score [1]: -0.359
- PBM binding z-score [2]: 0.492
- PBM binding z-score [3]: -0.258
- PBM binding z-score [4]: -0.0533
- PBM binding z-score [5]: 0.153
- PBM binding z-score [6]: 0.68
- PBM binding z-score [7]: -0.439
- PBM binding z-score [8]: 1.32
- PBM binding z-score [9]: -0.701
- PBM binding z-score [10]: 1.07

Sequence: CCGACTGGGGCAGAAATGTTACCATACCATCCGG
- PBM binding z-score [1]: 1.57
- PBM binding z-score [2]: 0.993
- PBM binding z-score [3]: -0.699
- PBM binding z-score [4]: -1.22
- PBM binding z-score [5]: -0.25
- PBM binding z-score [6]: -0.347
- PBM binding z-score [7]: -0.252
- PBM binding z-score [8]: -0.499
- PBM binding z-score [9]: -0.698
- PBM binding z-score [10]: 0.0353

Sequence: CGAACTACGTCAAGGACAGTGAATCTCCGCACGC
- PBM binding z-score [1]: -0.146
- PBM binding z-score [2]: -0.464
- PBM binding z-score [3]: -0.384
- PBM binding z-score [4]: -0.387
- PBM binding z-score [5]: -0.76
- PBM binding z-score [6]: -0.445
- PBM binding z-score [7]: 0.128
- PBM binding z-score [8]: -0.00341
- PBM binding z-score [9]: -0.551
- PBM binding z-score [10]: 0.27

Sequence: TCTATTAGTTGATTAGGGCACCCGAAACAGCGGA
- PBM binding z-score [1]: 2.25
- PBM binding z-score [2]: 1.68
- PBM binding z-score [3]: 0.695
- PBM binding z-score [4]: 1.2
- PBM binding z-score [5]: 1.1
- PBM binding z-score [6]: 0.419
- PBM binding z-score [7]: 0.671
- PBM binding z-score [8]: 0.573
- PBM binding z-score [9]: 1.64
- PBM binding z-score [10]: 0.873

Sequence: GCTAGTTGGTCAGTAAAACGTCACACACCGGTCG
- PBM binding z-score [1]: 0.256
- PBM binding z-score [2]: 0.168
- PBM binding z-score [3]: 0.0879
- PBM binding z-score [4]: -0.472
- PBM binding z-score [5]: -0.368
- PBM binding z-score [6]: -0.432
- PBM binding z-score [7]: -0.66
- PBM binding z-score [8]: -0.372
- PBM binding z-score [9]: -0.12
- PBM binding z-score [10]: 0.305

Sequence: TCATATAGGTAAATGCTAGGTGTAAGTCCGATCT
- PBM binding z-score [1]: 3.8
- PBM binding z-score [2]: 1.94
- PBM binding z-score [3]: 0.286
- PBM binding z-score [4]: 1.15
- PBM binding z-score [5]: 0.2
- PBM binding z-score [6]: 0.655
- PBM binding z-score [7]: -0.0284
- PBM binding z-score [8]: 0.00446
- PBM binding z-score [9]: 1.01
- PBM binding z-score [10]: 0.377

Sequence: ACTCGGAGGACAAAGGCCAGAGCTACGCCAGTGA
- PBM binding z-score [1]: -0.0476
- PBM binding z-score [2]: -0.304
- PBM binding z-score [3]: -0.91
- PBM binding z-score [4]: -1.31
- PBM binding z-score [5]: -0.117
- PBM binding z-score [6]: -0.788
- PBM binding z-score [7]: -0.627
- PBM binding z-score [8]: -0.794
- PBM binding z-score [9]: -0.32
- PBM binding z-score [10]: 1.44

Sequence: ATCCCTAGGTAACAAGTTCAGTGAAAGAGAGGAC
- PBM binding z-score [1]: 0.293
- PBM binding z-score [2]: 0.638
- PBM binding z-score [3]: 0.652
- PBM binding z-score [4]: 0.582
- PBM binding z-score [5]: 1.15
- PBM binding z-score [6]: 1.7
- PBM binding z-score [7]: 1.53
- PBM binding z-score [8]: 0.808
- PBM binding z-score [9]: 0.946
- PBM binding z-score [10]: 1.51
